Max response, negative = inhibition and Potency data for 88 compounds are collected here from PubChem BioAssay AID720504 (National Center for Advancing Translational Sciences (NCATS), 2013).

SMILES strings stand for the structures. The whole screen tested about 360,000 compounds, of which about 10,000 (2.8%) were called active. Another 4% or so got no clear call; they are omitted. The sample holds actives, similar compounds and a random draw of the others, so the mix is not that of the screen. Calls come from the whole dose curve; as a rule, active = well fitted inhibition curve with a large enough effect; inconclusive = small, poorly fitted or top-dose-only effect; inactive = flat fitted curve, though single readings scatter.
% is set by controls: 0 for no effect and ±100 for the full control effect; potency is the fitted concentration of half-maximal effect.

The target in this assay is Serine/threonine-protein kinase PLK1 (Homo sapiens) (UniProt P53350). The assay can be described thus: qHTS for Inhibitors of PLK1-PDB (polo-like kinase 1 - polo-box domain): Primary Screen. For Max response, negative = inhibition: series mostly up to about 57 µM. Note: nearly all actives have a fitted effect of over 65% in size. To be noted: Plk1 PBD binding of FITC phosphopeptide, fluorescence polarization. For orientation: In qHTS, concentration-response curves come from the screen itself.
Sequence of Serine/threonine-protein kinase PLK1 (Homo sapiens) (P53350 whole entry, looked up, the tested form may be a part): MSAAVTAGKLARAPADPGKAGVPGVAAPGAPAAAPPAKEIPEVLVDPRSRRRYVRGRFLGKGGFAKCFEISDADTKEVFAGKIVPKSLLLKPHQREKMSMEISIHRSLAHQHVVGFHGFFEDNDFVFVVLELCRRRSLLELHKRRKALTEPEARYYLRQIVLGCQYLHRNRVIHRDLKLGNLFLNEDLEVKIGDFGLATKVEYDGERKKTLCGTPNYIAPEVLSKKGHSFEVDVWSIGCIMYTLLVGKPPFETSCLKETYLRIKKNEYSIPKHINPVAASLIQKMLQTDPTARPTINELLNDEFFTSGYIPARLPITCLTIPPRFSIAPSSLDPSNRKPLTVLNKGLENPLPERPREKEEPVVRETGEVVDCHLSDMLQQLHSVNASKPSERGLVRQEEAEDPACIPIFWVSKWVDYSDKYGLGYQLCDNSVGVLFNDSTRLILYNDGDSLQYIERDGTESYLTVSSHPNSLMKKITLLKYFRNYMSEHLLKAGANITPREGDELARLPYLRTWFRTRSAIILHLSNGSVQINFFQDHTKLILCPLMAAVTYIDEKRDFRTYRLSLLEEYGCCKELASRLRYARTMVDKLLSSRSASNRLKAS
For `Cc1c(NC(=O)COC(=O)/C=C/c2cccc(F)c2)c(=O)n(-c2ccccc2)n1C`, the max response, negative = inhibition was -2.07% (inactive).
On to `COc1ccc(CCNC(=O)CN(c2ccccc2)S(=O)(=O)c2ccccc2)cc1`, for which the max response, negative = inhibition is -1.56% (inactive).
On the same count and under the same terms, then `COCCNC(=O)C1CCCN(Cc2ccccc2Cl)CC1` (stereo not drawn), with -4.77% (inactive); and `CCc1nc2c(OCCOc3ccccc3)cccn2c1N(C)C(=O)c1ccc(OC)cc1`, with -8.42% (inactive).
With `O=C(NC(=S)Nc1ccc(S(=O)(=O)N2CCOCC2)cc1)c1ccccc1[N+](=O)[O-]`, the Potency was 33.6 µM (active).
As for `O=[N+]([O-])c1ccc(CN2CC(N3CC=CC3)CS2(=O)=O)cc1` (stereo not drawn), the max response, negative = inhibition was -4.83% (inactive).
As for `CC(C)c1ccc(CC(=O)N2CCC2(C)C(=O)NS(=O)(=O)c2ccc(C(C)(C)C)cc2)cc1` (stereo not drawn), the max response, negative = inhibition is -5.51% (inactive).
`O=C(NCCN1CCOCC1)C1CCN(S(=O)(=O)c2ccccc2)CC1`: the max response, negative = inhibition was 1.1% (inactive).
As for `Cc1cccc(NC(=O)CSC(N)=O)c1C`, the max response, negative = inhibition is -17.1% (inactive).
Still for that read-out and setting: then `O=C(NNc1cc(Cl)ccc1Cl)c1cccnc1Cl`, with 7.67% (inactive).
On the same count and under the same terms, in the case of `CC1CCCCC1NC(=O)COc1ccc(C#N)cc1` (stereo not drawn) it was -1.85% (inactive); in that of `Nc1nc2ncccn2c1-c1ccccc1`, -5.06% (inactive); in that of `Cc1csc(=O)n1CCC(=O)OCC(=O)Nc1ccc(N2CCOCC2)cc1`, 1% (inactive).
For `CN1CCN(C(=O)Cn2c(C(F)(F)F)nc3ccccc32)CC1`, the max response, negative = inhibition is -6.38% (inactive).
`Cc1nn(-c2ccccc2)c(Cl)c1/C=C/C(=O)c1ccc(O)cc1`: the max response, negative = inhibition was -17.2% (inactive).
Same read-out and setting: in the case of `COc1cccc(CNC(=O)CN(C)S(=O)(=O)c2ccc3c(c2)c(=O)n(C)c(=O)n3C)c1` it was -6.18% (inactive); in that of `CC(=O)N1CCc2c(sc(NC(=O)CCS(=O)(=O)c3ccccc3)c2C#N)C1`, -11.3% (inactive); in that of `COc1cc(C=NC2CCCCC2)ccc1O`, 4.49% (inactive).
Still for that read-out and setting: in the case of `CC(C)N(C(=O)CN1CCN(S(=O)(=O)c2ccc(Br)s2)CC1)C(C)C` it was 1% (inactive); in that of `CC1(C(=O)NCc2ccccc2)CSCC(=O)N1CCCn1ccnc1` (stereo not drawn), -0.172% (inactive).
Take `O=C(C1CC(=O)N(c2ccc(F)cc2)C1)N1CCN(c2ccccc2)CC1` (stereo not drawn): the Potency is 18.9 µM (active).
With `COC(=O)c1c(C)[nH]c(C)c1-c1ccc([N+](=O)[O-])cc1`, the max response, negative = inhibition is -17.8% (inactive).
Still for that read-out and setting: then `CCN(CC)CCn1c2c(c(SCC(=O)Nc3nc4ccccc4s3)nc1=O)CCCC2`, with -2.27% (inactive).
On to `O=C(Nc1ccc(N2CCOCC2)cc1)c1ccc2c(c1)OCO2`, for which the Potency is 26.7 µM (active).
In the case of `Cc1ccc2nc(N3C(=O)C(O)=C(C(=O)c4ccco4)C3c3cccc(O)c3)sc2c1` (stereo not drawn), the Potency was 18.9 µM (active).
Consider `O=C(CNc1ccc(F)cc1F)NC(=O)NCc1ccco1`, for which the max response, negative = inhibition is -20.1% (inactive).
Same read-out and setting: in the case of `CC(=O)Nc1cccc(-c2cc(NC(C)=O)c3ncc(-c4ccccc4)n3c2)c1` it was -16.7% (inactive).
Take `O=C(Nc1cc(S(=O)(=O)N2CCOCC2)ccc1Cl)c1cc(=O)c2ccccc2o1`: the max response, negative = inhibition was 1.44% (inactive).
On the same count and under the same terms, in the case of `COc1cc(/C=C/C(=O)OCC(=O)NC(=O)NCc2ccccc2)ccc1OCC#N` it was -6.76% (inactive).
Regarding `O=C(O)C1CCCN1c1nc(Cl)ccc1[N+](=O)[O-]` (stereo not drawn), the max response, negative = inhibition is -5.29% (inactive).
Take `O=C1[C@H]2[C@@H](c3ccc(C(F)(F)F)cc3)N[C@]3(CCCN(Cc4ccc(Br)cc4)C3=O)[C@H]2C(=O)N1Cc1ccccc1`: the max response, negative = inhibition is 8.62% (inactive).
As to `CCC(C(=O)NCc1ccccc1)n1c(Cc2cc(F)cc(F)c2)nc2ccccc21` (stereo not drawn), the max response, negative = inhibition was 2.43% (inactive).
Consider `CC(=O)c1ccccc1NC(=O)COC(=O)C1COc2ccccc2O1` (stereo not drawn), for which the max response, negative = inhibition was 4.38% (inactive).
As to `Cc1ccc(S(=O)(=O)N2[C@@H](c3cccc(Cl)c3)C(C(=O)O)=CC[C@H]2c2ccc(Cl)c(Cl)c2)cc1`, the Potency was 21.2 µM (active).
`CCN(C(=O)CSc1cccc[n+]1[O-])c1ccccc1`: the max response, negative = inhibition was 4.89% (inactive).
Take `O=S1(=O)CC(N2CCN(c3ccccn3)CC2)CN1Cc1ccc(F)cc1` (stereo not drawn): the max response, negative = inhibition is -5.38% (inactive).
The same measure, in the same setting: then `COc1ccc(C(=O)N2CCCN(C)CC2)c(OC)c1`, with 1.15% (inactive); and `CC1(C(=O)NCc2ccccc2)CSCC(=O)N1CCCN1CCOCC1` (stereo not drawn), with 6.34% (inactive).
On the same count and under the same terms, in the case of `CC1(C(=O)NCC2CCOCC2)Cc2c(-c3cccc(C(N)=O)c3)ccnc2O1` (stereo not drawn) it was -6.03% (inactive).
As to `COCCCNC(=O)Cn1c(=O)n(Cc2ccccc2Cl)c(=O)c2cc(OC)c(OC)cc21`, the Potency is 29.9 µM (active).
As for `COc1ccc(S(=O)(=O)N2CCCCCC2)cc1C(=O)N(C)Cc1cccc(OC)c1OC`, the max response, negative = inhibition was -7.8% (inactive).
`CCn1c(=S)[nH]c2cc(S(=O)(=O)N3CCOCC3)ccc21`: the Potency is 29.9 µM (active).
On to `O=S1(=O)CC(N2CCN(CCO)CC2)CN1Cc1cn(Cc2cccc(Cl)c2)nn1` (stereo not drawn), for which the max response, negative = inhibition was -6.24% (inactive).
Turning to `CC(=O)/C(=N\Nc1ccc(Cl)cc1Cl)Sc1cccc2cccnc12`, the Potency was 4.23 µM (active).
For the compound `CC(C(=O)O)N1C(=O)c2cccc3cccc1c23` (stereo not drawn), the max response, negative = inhibition is -10.8% (inactive).
On the same count and under the same terms, in the case of `CCc1nc2ccc(C(=O)N3CCC(O)(Cc4ccccc4)CC3)cn2c1N(C)C(=O)Cc1ccccc1` it was -2.01% (inactive); in that of `O=C(NCc1ccccc1)C1c2ccccc2OCC(=O)N1C1CC1` (stereo not drawn), 2.78% (inactive); in that of `COc1ccc(N2C(=O)CNC2=S)cc1`, 0.339% (inactive).
For `C#CCOc1ccc(/C=C2/C(=O)NN(c3ccccc3)C2=O)cc1OC`, the Potency is 18.9 µM (active).
Take `COC(=O)c1cc(N2CCNCC2)nc2ccccc12`: the Potency is 23.8 µM (active).
On to `C[C@H](CO)N1C[C@H](C)[C@H](CN(C)C(=O)Nc2ccc3c(c2)OCO3)Oc2ncc(Br)cc2C1=O`, for which the max response, negative = inhibition is -14.4% (inactive).
Regarding `O=C(OCc1ccc([N+](=O)[O-])cc1)C1CC(=O)N(Cc2ccccc2Cl)C1` (stereo not drawn), the Potency is 29.9 µM (active).
With `CC(C)n1ncc2c(C(=O)N3CCN(Cc4cccs4)CC3)cc(C3CC3)nc21`, the max response, negative = inhibition is -8.38% (inactive).
On the same count and under the same terms, then `Cc1cccc(OCC(O)Cn2c(N3CCCCC3)nc3c2c(=O)[nH]c(=O)n3C)c1` (stereo not drawn), with -3.66% (inactive); and `CC1CCC(NS(=O)(=O)c2ccc3c(c2)n(C)c(=O)c(=O)n3C)CC1` (stereo not drawn), with -1.85% (inactive).
On to `Nc1ccc(S(=O)(=O)Nc2nccc(/C=C/c3ccc(Br)s3)n2)cc1`, for which the Potency is 9.47 µM (active).
Consider `COc1ccc(-n2c(C)cc(C(=O)COC(=O)c3cc(OC)c(OC)cc3NC(=O)c3cccs3)c2C)cc1`, for which the max response, negative = inhibition is -3.08% (inactive).
Take `CC(=O)Nc1ccc(S(=O)(=O)Oc2ccc(Br)cc2C(=S)N2CCOCC2)cc1`: the max response, negative = inhibition is -17.8% (inactive).
Turning to `C[C@@H]1CC2=C(C(=O)OC(C)(C)O2)[C@@H](C2CC2)O1`, the max response, negative = inhibition is -2.71% (inactive).
Turning to `CC(C)(C)c1nnc(NC(=O)C2c3ccccc3Oc3ccccc32)s1`, the Potency was 2.67 µM (active).
On to `CC(C)(C)C(=O)c1c(N)[nH]c(C(=O)c2ccccc2)c1-c1ccc(F)cc1`, for which the max response, negative = inhibition was 2.51% (inactive).
Same read-out and setting: then `CS(=O)(=O)c1ccc(Cl)c(NC(=O)COC(=O)c2ncc(Cl)c(Cl)c2Cl)c1`, with -10.8% (inactive).
For the compound `CC(C)Oc1cc(F)ccc1-c1cc(C(=O)Nc2ccc(F)cc2)[nH]n1`, the max response, negative = inhibition was -4.13% (inactive).
The same measure, in the same setting: in the case of `COc1ccccc1N1CCN(c2nc(C)cc(=O)[nH]2)CC1` it was -12.7% (inactive); in that of `COCCNc1nc(Nc2ccccc2Cl)c2sc(-c3ccccc3)cc2n1`, -12.6% (inactive).
In the case of `O=C(NCc1cccnc1)c1cc(C2CCCCN2C(=O)CCc2ccccc2)on1` (stereo not drawn), the max response, negative = inhibition is -11.3% (inactive).
On to `CCO/C=C1\C(=O)N(c2ccc(OCC)cc2)C(=O)c2ccccc21`, for which the Potency was 13.4 µM (active).
Consider `Cc1nc(SCC(=O)N2CC(=O)Nc3ccccc32)c2c(C)c(C)sc2n1`, for which the max response, negative = inhibition is -1.22% (inactive).
For the compound `CNS(=O)(=O)c1ccc(NC(=O)C2CC(=O)N(c3ccc(Cl)cc3)C2)cc1` (stereo not drawn), the Potency was 26.7 µM (active).
With `Cc1cc(C)n2nc(C(=O)N3CCN(Cc4ccc5c(c4)OCO5)CC3)nc2n1`, the max response, negative = inhibition is -1.06% (inactive).
On the same count and under the same terms, then `CCCCN1C(=O)/C(=C(/C#N)C(N)=O)c2ccccc21`, with -17.1% (inactive); and `CCOC(=O)[C@]12CCCC=C1N(CCC1=CCCCC1)C(=O)[C@H](CC(=O)NCCCCc1ccccc1)C2`, with -2.05% (inactive); and `Cc1ccc(CNC(=O)Cc2cn(C)c3ccccc23)cc1`, with -3.92% (inactive).
As for `CCCOc1ccc(F)cc1-c1cc(C(=O)NCc2ccc(F)cc2)[nH]n1`, the max response, negative = inhibition was -11.9% (inactive).
For the compound `O=[N+]([O-])c1ccccc1S(=O)(=O)Nc1cccc2cccnc12`, the max response, negative = inhibition was -7.49% (inactive).
Regarding `O=C(Nc1cc(Br)ccc1F)c1nc[nH]c1C(=O)NCc1ccccc1`, the max response, negative = inhibition was -13.2% (inactive).
Turning to `c1ccc(-c2cc3c(NCC4COc5ccccc5O4)ncnc3s2)cc1` (stereo not drawn), the max response, negative = inhibition is -4.18% (inactive).
Still for that read-out and setting: then `COc1ccc(C2=NN(C(=O)CCC(=O)O)C(c3cccs3)C2)cc1OC` (stereo not drawn), with -7.47% (inactive).
`CCN1/C(=C\c2ccc3ccccc3[n+]2CC)Sc2cc(C)ccc21`: the max response, negative = inhibition is 18.1% (inactive).
For `CCOc1cc(C(=S)N2CCOCC2)ccc1O`, the Potency was 7.52 µM (active).
For `COc1ccc(-c2nnc(-c3ccc4ccccc4c3)o2)cc1`, the max response, negative = inhibition is -4.59% (inactive).
As to `Cc1cc2nc3c(=O)n(Cc4ccccc4)c(=O)[nH]c3nc2cc1N`, the Potency is 3.36 µM (active).
In the case of `Nc1ccc(C(=O)N2CCN(S(=O)(=O)c3ccc(Cl)cc3)CC2)cc1[N+](=O)[O-]`, the max response, negative = inhibition is -9.21% (inactive).
Same read-out and setting: then `COC(=O)[C@@]12C[C@@H](CC(=O)NCc3cccc(C(F)(F)F)c3)C(=O)N(Cc3ccco3)C1=CCC(C)(C)C2`, with -2.23% (inactive); and `COC(=O)[C@]12CCCCC=C1N(Cc1ccc3c(c1)OCO3)C(=O)[C@H](CC(=O)N1CCOCC1)C2`, with -9.01% (inactive).
For the compound `Cc1ccc(NC(=O)C(=O)NCC2CCN(C(=O)c3cccc([N+](=O)[O-])c3)CC2)cc1`, the Potency was 29.9 µM (active).
Take `COCCNC(=O)CSc1nc(N)c(NC(=O)c2ccco2)c(=O)[nH]1`: the max response, negative = inhibition is -1.47% (inactive).
For the compound `CC(=O)Nc1ccc(CN2CCN(Cc3ccc(F)c(F)c3)C(CCO)C2)cc1` (stereo not drawn), the Potency is 18.9 µM (active).
